# Screening results from PubChem.
# Sm TGR block: inhibitors of Schistosoma mansoni thioredoxin glutathione reductase; purified TGR, DTNB reduction, TNB absorbance 405 nm; Potency, µM (top dose mostly 114 µM), for the others: top-dose activity change, negative = inhibition, usual class: inhibitors; 360,000 compounds, 3% hits; AID 485364; also: nearly all actives have a fitted effect of over 60% in size
#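 Kinetic colorimetric format: TGR-catalysed, NADPH-driven DTNB reduction monitored via TNB absorbance. Enzyme dispensed at 20 nM; compound exposure 15 min at room temperature before reaction start.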
# RE007 growth inh: less growth of the S. pombe RE007 Vpr strain. S. pombe RE007 Vpr strain, BacTiter-Glo ATP luminescence, 24 h. Potency, µM (highest dose often 92.2 µM), inactives show at the highest dose activity change, negative = less growth, hits mostly inhibitors. 360,000 compounds, 0.21% hits. AID 651644; active = well fitted falling curve with a large enough effect; inconclusive = small, poorly fitted or top-dose-only effect; inactive = no such curve, though single readings can be large or run the other way; also: nearly all actives have a fitted effect of over 50% in size
#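 Fission yeast strain RE007, carrying one chromosomally integrated HIV-1 vpr copy, was seeded at OD 0.01 in PMG+AL medium with 23 nL pinned compound. After 24 h at 30 °C and 99% humidity, viability was read by BacTiter-Glo luminescence.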
# AMA1 RON2 block: disrupts binding of P. falciparum AMA1 to RON2; AlphaScreen AMA1-biotinylated RON2 peptide binding; Potency, µM (highest dose often 58.2 µM), inactives show top-dose activity change, negative = inhibition, most hits filed as inhibitors; 360,000 compounds, 0.2% hits;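 also: 0% = vehicle wells and -100% = peptide control; nearly all actives have a fitted effect of over 45% in size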
#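 AMA1 (3D7) with his tag at 25 nM final met compounds first, then biotinylated RON2 peptide at 25 nM; detection used donor plus acceptor beads, 10 µg/mL apiece, read by AlphaScreen after 30 min at room temperature.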
# LmPK inh: LmPK (Leishmania mexicana) enzyme inhibition. Potency, µM (doses to about 57.5 µM), for inactives: at the top dose activity change, negative = inhibition, actives largely listed as inhibitors. Q27686. 290,000 compounds, 0.37% hits. purified LmPK, Kinase-Glo ATP luminescence, 1 h
# Target sequence (Q27686 whole entry, looked up): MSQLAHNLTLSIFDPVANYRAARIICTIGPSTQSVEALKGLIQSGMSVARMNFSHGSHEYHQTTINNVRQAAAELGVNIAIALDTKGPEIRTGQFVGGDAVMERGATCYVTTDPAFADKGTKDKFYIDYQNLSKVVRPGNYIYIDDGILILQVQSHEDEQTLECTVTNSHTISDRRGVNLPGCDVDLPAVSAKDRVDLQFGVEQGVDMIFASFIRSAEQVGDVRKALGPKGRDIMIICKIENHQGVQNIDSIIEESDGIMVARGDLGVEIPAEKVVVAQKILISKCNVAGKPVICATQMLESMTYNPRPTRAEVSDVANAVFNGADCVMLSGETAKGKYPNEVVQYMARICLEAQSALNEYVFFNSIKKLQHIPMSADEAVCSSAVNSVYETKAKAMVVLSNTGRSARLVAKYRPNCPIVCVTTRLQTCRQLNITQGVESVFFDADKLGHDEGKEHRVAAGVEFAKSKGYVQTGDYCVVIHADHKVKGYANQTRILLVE
#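 In 50 mM imidazole pH 7.2 with 7 mM MgCl2, LmPK (0.1 nM) turned over PEP (0.5 mM) and ADP (0.1 mM) for 1 h at room temperature. Luciferase read-out of ATP.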
# Tb PYK inh: inhibitors of Trypanosoma brucei pyruvate kinase; TbPYK enzyme, Kinase-Glo Plus ATP luminescence, 45 min; Q57TT1; Potency, µM (top dose mostly 76.8 µM), for inactives: at the top dose activity, negative = inhibition, hits mostly inhibitors; 410,000 compounds, 0.12% hits; also: nearly all actives have a fitted effect of over 50% in size
#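 Enzyme and substrate buffer are dispensed first and compound is pin-transferred. ADP at 130 uM final then starts the reaction, which runs 45 min at room temperature. Detection reagent is added for 10 min before luminescence is imaged.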
# Active calls of the source: *; ? = inconclusive; / = not tested or not shown; [ ] = remark or other dose. Hits are enriched below; roughly 3.2% of the tested compounds scored in any of these assays. Unless noted, calls follow the shape of the dose curve; as a rule, active = well fitted curve in the direction sought with a large enough effect; inconclusive = small, poorly fitted or top-dose-only effect, or another doubt; inactive = no such curve, though single readings can be large; an effect the other way counts as inactive or inconclusive. Unless noted, % is scaled to controls: 0 for no effect and ±100 for the full control effect; potency is read from the fitted curve at half-maximal effect.
SMILES,Sm TGR block,RE007 growth inh,AMA1 RON2 block,LmPK inh,Tb PYK inh
CN(C)c1ccc(C=Nc2ccc(N(C)C)cc2)cc1,-22%,-22%,?,-18%,-22%
Cc1ccc(S(=O)(=O)Nc2nc3n(n2)C(c2ccc(F)cc2)C=C(c2ccccc2)N3)cc1 (stereo not drawn),-3%,/,/,/,1%
CCCC(O)(CCN(C)C)c1ccc(OC)cc1 (stereo not drawn),11µM*,0%,-3%,-2%,3%
O=C(CCl)N(Cc1ccccc1)c1ccccc1,5µM*,10%,-4%,-2%,3%
COc1cccc(NC(=O)C2CC(=O)N=C(N)S2)c1 (stereo not drawn),10%,-2%,7%,-2%,4%
O=S(=O)(O)c1ccc2c(N=Nc3ccc(S(=O)(=O)O)c4ccccc34)c(O)c(S(=O)(=O)O)cc2c1,/,/,/,/,-16%
COc1ccc(OC)c(N(C)S(=O)(=O)c2ccc3c(c2)NC(=O)CC(=O)N3)c1,-7%,/,/,/,-5%
CSc1nnc(C)c(=O)n1COC(=O)c1ccc([N+](=O)[O-])cc1,?,0%,-5%,-2%[11.5 µM],-4%
CC(C)OCCCNC(=O)C(=O)Nc1ccc2nc3n(c(=O)c2c1)CCCCC3,2%,/,/,/,-2%
CCOC(=O)c1sc2ccccc2c1S(=O)(=O)Nc1cccc(C(F)(F)F)c1,-3%,/,/,/,-8%
Cc1ccc(CNC(=O)C2CC3Cn4c(nc5cc(C)c(C)cc54)C3N2C)o1 (stereo not drawn),0%,-11%,-2%,5%,-6%
O=C(c1ccncc1)N1CCC[C@@]2(CCN(Cc3ccncc3)C2)C1,/,/,/,/,-8%
CC1Cc2ccccc2N1S(=O)(=O)c1cnc(Cl)c(Br)c1 (stereo not drawn),7.9µM*,5%,-4%,1%,7%
Cc1ccc(Cl)cc1N1CCN(C(=O)c2ccc(CS(=O)Cc3ccc(Cl)cc3)o2)CC1 (stereo not drawn),45µM*,6%,-6%,0%,-5%
CC(C)[C@H](NC(=O)c1ccccc1)C(=O)OCC(=O)c1ccc2c(c1)NC(=O)CO2,35µM*,21%,39%,0%,-8%
Cc1ccc(C2=NN(C(=O)CSc3nnnn3C)C(c3ccco3)C2)cc1 (stereo not drawn),?,0%,2%,/,-14%
Cn1c(N)c(C(C[N+](=O)[O-])c2ccccc2Cl)c(=O)n(C)c1=O (stereo not drawn),/,40µM*,5%,/,2%
Cn1nnnc1Sc1ncnc2scc(-c3ccc[nH]3)c12,11µM*,/,/,/,-9%
COc1ccc(C(c2nnnn2Cc2ccccc2)N2CCN(c3ccccc3)CC2)cc1 (stereo not drawn),0%,13%,-14%,3%,0%
O=S(=O)(NCC(c1ccco1)S(=O)(=O)c1ccccc1)c1ccccc1 (stereo not drawn),?,/,/,/,3%
COc1cccc(CNC(=O)COCc2cc(-c3ccc4c(c3)OCO4)on2)c1,0%,/,/,/,-3%
O=C(Nc1ccc(Cl)cn1)Nc1ccccc1F,0%,-6%,-3%,-4%,-5%
Cc1ccc(NCc2n[nH]c(=S)n2-c2ccccc2)cc1,-7%,6%,-1%,2%,2.8µM*
CCOCCCNC(=O)/C(C#N)=C/c1ccc([N+](=O)[O-])o1,8.9µM*,45µM*,7%,6%,0%
Cc1ccc(C)c(N2CCN(C(=O)C3CCCN(S(=O)(=O)c4ccc5c(c4)oc(=O)n5C)C3)CC2)c1 (stereo not drawn),-1%,/,/,/,0%
SMILES,Sm TGR block,RE007 growth inh,AMA1 RON2 block,LmPK inh,Tb PYK inh
Nc1nnc2c(n1)CCCC2,32µM*,4%,45%,-3%,0%
O=C(NCCSCc1ccco1)c1ccc(=O)[nH]c1,35µM*,9%,5%,11%,-6%
COC(=O)c1ccc(OC(=O)c2ccncc2)cc1O,45µM*,6%,-7%,1%,0%
COC(=O)C1=C(C)NC(=O)NC1c1cn(-c2ccccc2)nc1-c1ccc(OC)c(Br)c1 (stereo not drawn),1%,/,/,/,-2%
COc1ccc(OC)c(S(=O)(=O)NCC(c2ccco2)N2CCc3ccccc3C2)c1 (stereo not drawn),0%,-14%,-26%,/,5%
N#CC(C#N)=C1C(=O)N(CCN2CCCCC2)c2ccccc21,-15%,-18%,-11%,4%,-7%
COc1cccc(C2C=C(c3ccc(OC)cc3OC)Nc3nnnn32)c1 (stereo not drawn),25µM*,-14%,-8%,2%,-10%
O=C(OCc1csc(-c2ccccc2)n1)c1cccs1,15%[11.4 µM],-9%,23%,-19%,-12%
Cc1nonc1C(=O)N/N=C/c1cccc(O)c1,11µM*,-23%,6%,14µM*,-26%
O=C(Nc1ccc2nc(-c3ccccc3)[nH]c2c1)c1ccco1,28µM*,-1%,12%,-6%,-3%
Cc1cccc(N(CC(=O)NCCSCc2ccco2)S(=O)(=O)c2ccccc2)c1,32µM*,2%,7%,9%,-8%
Cc1ccc(C)c(NC(=O)CCS(=O)(=O)c2cccc3nsnc23)c1,-5%,/,/,/,5%
CN1CCc2nc(SCC(=O)Nc3ccc(OC(F)(F)F)cc3)c(C#N)c(-c3cccs3)c2C1,35µM*,2%,20%,-4%,-14%
Nc1ccc(Br)c2cccnc12,50µM*,12%,21%,-3%,-4%
CCn1nnnc1NCc1cccn1C,50µM*,-8%,-19%,8%,-13%
CSCCC1Nc2ccc(S(=O)(=O)N3CCOCC3)cc2NC1=O (stereo not drawn),50µM*,32%,6%,4%,-12%
CC(C)OC(=O)c1c(NC(=O)C2c3ccccc3Oc3ccccc32)sc2c1CCCC2,7%,/,/,/,-6%
